Test results as given in PubChem BioAssay (NCATS).
The source made the active and inactive calls. The call rests on the fitted dose curve; in most records, active means well fitted curve in the direction sought with a large enough effect; inactive means no such curve, though single readings can be large or run the other way. Residues, ends and D or L forms follow the SMILES beside them. *: point of attachment. Cbz = O=C(OCc1ccccc1)*

molecular target: Alpha-galactosidase A (Homo sapiens) (UniProt P06280); experiment: Counterscreen for Glucocerebrosidase Inhibitors: qHTS Assay for Human alpha-Galactosidase at pH 4.5 (AID 992); details: purified enzyme, fluorogenic substrate; series mostly up to 76.9 µM
Sequence (P06280 whole entry, looked up): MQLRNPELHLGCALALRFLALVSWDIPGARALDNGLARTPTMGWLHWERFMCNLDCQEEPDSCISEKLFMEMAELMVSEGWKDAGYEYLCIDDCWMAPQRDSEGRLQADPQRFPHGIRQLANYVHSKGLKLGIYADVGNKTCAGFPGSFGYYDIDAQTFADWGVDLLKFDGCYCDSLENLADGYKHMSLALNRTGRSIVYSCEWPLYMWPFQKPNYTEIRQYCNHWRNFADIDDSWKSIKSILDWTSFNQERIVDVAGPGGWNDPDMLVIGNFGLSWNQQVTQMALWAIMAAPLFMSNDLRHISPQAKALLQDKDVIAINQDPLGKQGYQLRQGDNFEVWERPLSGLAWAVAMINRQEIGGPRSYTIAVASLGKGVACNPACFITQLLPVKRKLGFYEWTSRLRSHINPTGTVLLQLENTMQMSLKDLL
In short: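 Fluorogenic 1536-well qHTS at pH 4.5 (citrate, Tween-20): 2 nM enzyme, 80 uM 4-MU-alpha-galactoside, 20 min room temperature, NaOH/glycine stop. Titration 0.7 nM to 77 uM, data normalized to no-enzyme and full-activity controls, Hill-fitted AC50.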

SMILES	outcome
CSC(=N)N	inactive
NCCCCN	inactive
COc1cc(N)c(Cl)cc1C(=O)OCCN1CCCCC1	inactive
O=C(O)C1=CCCN(CCON=C(c2ccccc2)c2ccccc2)C1	inactive
N[C@H](C(=O)O)c1cc(O)cc(O)c1	inactive
CCC(=O)N1CCN(C(=O)c2ccccc2)CC1	inactive
N=C(N)c1ccccc1	inactive
CC(C)[C@H](NC(=O)OCc1ccccc1)C(=O)N[C@H](C=O)Cc1ccccc1 (Cbz-Val-Phe-aldehyde)	inactive
Cc1nc2c(OCc3ccccc3)cccn2c1CC#N	inactive
CNCCNS(=O)(=O)c1cccc2cnccc12	inactive
COc1ccccc1N1CCN(CCCCNC(=O)c2ccc3ccccc3c2)CC1	inactive
CCN(CC)CCOC(=O)c1cc(Cl)c(N)cc1OC	inactive
COc1ccc(C(=O)NCc2cccnc2)cc1C(=O)NCc1cccnc1	inactive
O=C(O)c1ccccc1Nc1cccc(OCc2ccc3ccccc3n2)c1	inactive
NCCS(=O)O	inactive
COc1ccc(CCN(C)CCc2ccc(OC)c(OC)c2)cc1OC	inactive
O=C(OCCN1CCOCC1)C1(c2ccccc2)CCCCC1	inactive
CC(C)Cn1c(=O)n(C)c(=O)c2[nH]cnc21	inactive
O=C(O)c1cccnc1C(=O)O	inactive
O=C(O)C1=CCNCC1	inactive

SMILES	outcome
Fc1ccc(CN(C2=NCCN2)c2c(Cl)cccc2Cl)cc1	inactive
NCCCCN=C(N)N	inactive
CCCCCCN(CCCCCC)C(=O)Cc1c(-c2ccc(F)cc2)[nH]c2ccccc12	inactive
N[C@H](C(=O)O)[C@H](O)C(=O)O	inactive
O=C(O)c1cc(=O)cc(C(=O)O)[nH]1	inactive
O=c1onc2n1-c1cc(Br)ccc1OC2	inactive
O=C(N[C@@H](Cc1ccccc1)C(=O)CCl)OCc1ccccc1	inactive
CCSC(=N)N	inactive
COc1cc(/C=C(\C#N)C(=O)c2ccc(O)c(O)c2)cc(I)c1O	inactive
Cn1cc(C(=O)OCC2CCN(CCNS(C)(=O)=O)CC2)c2ccccc21	inactive
COc1ccc2c(c1)c(CC(=O)O)c(C)n2Cc1ccc(Cl)cc1	inactive
CC(=O)N[C@@H](Cc1c[nH]c2ccccc12)C(=O)OCc1cc(C(F)(F)F)cc(C(F)(F)F)c1	inactive
CCCc1c(OCCCOc2ccc(OCC(=O)O)cc2)ccc(C(C)=O)c1O	inactive
O=C(O)C1=CCCNC1	inactive
O=C1Nc2ccc(I)cc2/C1=C/c1cc(Br)c(O)c(Br)c1	inactive
CCCCCCCCCCCCCCSCC(=O)O	inactive
O=C(O)C1CCNCC1	inactive
Nc1ccc(-c2nc3ccc(-c4nc5ccc(N)cc5[nH]4)cc3[nH]2)cc1	inactive
CCCn1c(=O)c2c(ncn2C)n(CCC)c1=O	inactive
